Assay results reported in PubChem BioAssay (NCATS).
Records with an inconclusive call do not appear. Active and inactive are the calls of the source. The call rests on the fitted dose curve; in most records, active means well fitted inhibition curve with a large enough effect; inconclusive means small, poorly fitted or top-dose-only effect; inactive means no such curve, though single readings can be large or run the other way.

Assay: BET inhibitor-based combinations targeting novel dependencies in MECOM-rearranged (r) AML: MV-4-11 cell line (AID 2202233); further: nearly all actives have a fitted effect of over 45% in size
Settings: MV-4-11 AML viability, CellTiter-Glo luminescence, 48 h; series mostly up to 46 µM
From the text: Ecotropic viral insertion site 1 (EVI1) is located on chromosome 3q26.2 as part of the MECOM (MDS and EVI1 complex) locus. Under normal hematopoiesis, EVI1 is a regulator of hematopoietic stem cell maintenance and self-renewal and EVI1 levels decrease as the cells differentiate. In approximately 5-10% of de novo acute myeloid leukemia (AML) EVI1 is aberrantly expressed, including Chromosomal inv(3)(q21;q26.2) or t(3;3)(q21;q26.2) alterations (MECOM-r) that account for about 50% of AML with EVI1 overexpression 31. AMLs with high levels of EVI1 have a poor prognosis and an overall survival time averaging between 10-14 months. EVI1 overexpression confers resistance in leukemia cells, highlighting the need to develop new targeted therapies for EVI1 overexpressing AMLs. Here, we performed an unbiased chemical drug screening by evaluating the single agent activity of a collection of 2,480 oncology-focused, approved and investigational drugs (NCATS Mechanism Interrogation Plates, MIPE v5.0) against a panel of seven AML cell lines. These included four MECOM-r cell-lines (AML-191, AML-194, UCSD-AML1 and HNT-34) and three non-MECOM-r AMLs (MV4-11, OCI-AML3 and SET-2). Exploiting the mechanistic redundancy built in the library, we identified target-level sensitivities in MECOM-r AML cells and relative activity as compared to other AML subtypes.
A collection of 2480 mechanistically annotated dugs (MIPE v5.0) was used to screen four 3q26.2 rearranged AML cell lines and three non-3q26.2 rearranged AML cell lines. This library purposely exploits redundancy by including multiple inhibitors of key onco-targets, while simultaneously encompassing mechanistic diversity, targeting more than 800 distinct mechanisms of action. Briefly, cells were seeded in 5 uL of growth media using a Multidrop Combi dispenser into 1536 well white polystyrene tissue culture treated plates (Corning) at a density of 500cells/well. For each cell-line, for each of the 2480 drugs in MIPE v5.0 library, an 11-point dose curve was generated via a 1536 pin-tool. Plates were incubated for 48 hr at standard incubator conditions, covered by a stainless steel gasketed lid to prevent evaporation. Cell viability was determined by luminescence based, Cell Titer Glo assay (Promega). In detail, 3 uL of Cell Titer Glo were added to each well and plates were incubated at room temperature for 15 min with a stainless-steel lid in place. Luminescence readings were taken using a Viewlux (PerkinElmer) with a 2 s exposure time per plate. Compound dose-response curves were normalized to DMSO and empty well controls on each plate. Quantitative drug activity data from dose-response curves was determined utilizing area Under the Curve (AUC) and Z-transformed AUC (Z-AUC, a mean-centering transformation applied to each individual cell-line screened).
Potency means the concentration at half of the fitted maximal effect.

SMILES | Potency
O=c1c(O)c(-c2ccc(O)cc2O)oc2cc(O)cc(O)c12 | inactive
Cc1cccc(CC(=O)N2CCc3c2ccc(-c2cn(C)c4ncnc(N)c24)c3F)n1 | 5.9 µM (active)
Nc1cccc(-c2cc3c(Oc4cccc(O)c4)ncnc3[nH]2)c1 | 2.95 µM (active)
Cn1cnc(-c2cc3nccc(Oc4ccc(NC(=S)NC(=O)Cc5ccccc5)cc4F)c3s2)c1 | 0.105 µM (active)
CN1CCN(c2ccc(C(=O)Nc3n[nH]c4ccc(Cc5cc(F)cc(F)c5)cc34)c(NC3CCOCC3)c2)CC1 | 0.468 µM (active)
Cc1ncc([N+](=O)[O-])n1CC(C)O (stereo not given) | inactive
Cc1c(-c2ccc(O)cc2)n(Cc2ccc(OCCN3CCCCCC3)cc2)c2ccc(O)cc12 | 16.6 µM (active)
CCCS(=O)(=O)Nc1ccc(F)c(C(=O)c2c[nH]c3ncc(-c4ccc(Cl)cc4)cc23)c1F | 33.2 µM (active)
O=c1cc(-c2ccccc2)oc2cc(O)cc(O)c12 | 16.6 µM (active)
CCCC(CCC)C(=O)Nc1ccn([C@@H]2O[C@H](CO)[C@@H](O)C2(F)F)c(=O)n1 | 1.05 µM (active)
CCN1CCN(Cc2ccc(Nc3ncc(F)c(-c4cc(F)c5nc(C)n(C(C)C)c5c4)n3)nc2)CC1 | 0.296 µM (active)
O=C1c2c(O)cc(O)cc2OC(c2ccc(O)c(O)c2)C1O (stereo not given) | 18.6 µM (active)
Cc1cc(C)c(CNC(=O)c2cc(-c3ccc(CN4CCOCC4)cc3)cc3c2cnn3C2CCCC2)c(=O)[nH]1 | 29.5 µM (active)
Cc1cccc(CN2CCN(C(c3ccccc3)c3ccc(Cl)cc3)CC2)c1 (stereo not given) | 20.9 µM (active)
CCNC(=O)c1cc2c(-c3cc(OCCN4CCCC4)c(Cl)cc3Cl)nc(N)nc2s1 | 0.363 µM (active)
CS(=O)(=O)N1CCC(NC(=O)c2[nH]ncc2NC(=O)c2c(Cl)cccc2Cl)CC1 | 0.59 µM (active)
CCCCCOC(=O)Nc1nc(=O)n([C@@H]2O[C@H](C)[C@@H](O)[C@H]2O)cc1F | inactive
Nc1ccccc1NC(=O)c1ccc(CNC(=O)OCc2cccnc2)cc1 | 1.48 µM (active)
C=CC(=O)Nc1cccc(Oc2nc(Nc3ccc(N4CCN(C)CC4)cc3OC)ncc2Cl)c1 | 4.68 µM (active)
O=C(c1c(F)ccc(NS(=O)(=O)N2CC[C@@H](F)C2)c1F)c1c[nH]c2ncc(-c3cnc(C4CC4)nc3)cc12 | 18.6 µM (active)

SMILES | Potency
CC(C)(OCc1nn(Cc2ccccc2)c2ccccc12)C(=O)O | inactive
CNC1CCC(N(Cc2cccc(-c3ccncc3)c2)C(=O)c2sc3c(F)ccc(F)c3c2Cl)CC1 (stereo not given) | 16.6 µM (active)
COc1cc2c(NC3CCN(C(C)C)CC3)nc(C3CCCCC3)nc2cc1OCCCN1CCCC1 | 8.33 µM (active)
CC1(C)CC(=O)c2c(C(F)(F)F)nn(-c3ccc(C(N)=O)c(NC4CCC(O)CC4)c3)c2C1 (stereo not given) | 0.0372 µM (active)
COc1cc2nc(-c3cc(F)ccc3O)nc(N[C@@H]3CNC[C@H]3C(C)(C)O)c2cc1OC | 0.0066 µM (active)
CNC(=O)c1ccc(N2C(=S)N(c3cnc(C#N)c(C(F)(F)F)c3)C(=O)C23CCC3)cc1F | inactive
O=C(O)C1CCCN(CCC=C(c2ccccc2)c2ccccc2)C1 (stereo not given) | inactive
O=C(NCCCNc1nc(Nc2cccc(CN3CCOCC3)c2)ncc1C1CC1)C1CCC1 | 0.417 µM (active)
Cn1c2ccccc2c2c3c(c4c5ccccc5n(CCC#N)c4c21)CNC3=O | 0.417 µM (active)
COc1cc2c(c(OC)c1OC)-c1ccc(OC)c(=O)cc1[C@@H](NC(C)=O)CC2 | 0.0372 µM (active)
CN(C)c1ccc2nc3ccc(=[N+](C)C)cc-3sc2c1 | 2.63 µM (active)
CCCOc1ccn2c(C(C)=O)cc(-c3ccccc3S(C)(=O)=O)c2c1 | 18.6 µM (active)
COC(=O)Nc1cc(Nc2cc(NC3CC3)c3ncc(C#N)n3n2)c(Cl)c(N2CCN(C)CC2)c1 | 0.833 µM (active)
CC(C)Oc1ccc2c(=O)c(-c3ccccc3)coc2c1 | inactive
CN1CCN(c2ncc(-c3cc(Cl)cc(Cl)c3Cl)c(N)n2)CC1 | 8.33 µM (active)
COc1ccc2cc3[n+](cc2c1OC)CCc1cc2c(cc1-3)OCO2 | 5.9 µM (active)
CCc1cccc2c3c([nH]c12)[C@@](CC)(CC(=O)O)OCC3 | inactive
CC1CCN(c2cc(N3CCN(C)CC3)ccc2NC(=O)c2cc(C#N)c[nH]2)CC1 | 8.33 µM (active)
N#CCNC(=O)c1ccc(-c2ccnc(Nc3ccc(N4CCOCC4)cc3)n2)cc1 | 0.833 µM (active)
Clc1ccc(C(c2ccc(Cl)cc2)n2cc[n+](CC(OCc3ccc(Cl)cc3Cl)c3ccc(Cl)cc3Cl)c2)cc1 (stereo not given) | 8.33 µM (active)
